The text below walks through data of PubChem BioAssay.

The source made the active and inactive calls. Cut-off read from the data, not from the text of the source, unless noted: active = inhibition above about 30%; inactive = the rest.

One experiment concerns transactivating tegument protein VP16 (Human herpesvirus 1), Gal4-VP16 luciferase reporter. Put plainly: repression of VP16-driven luciferase reporter – cell-based, luminescence, high throughput, counter-screen for SRC3 inhibitor project (AID 588794). Particulars: mammalian cells, at 3.6 µM, stronger effect = higher value. In general terms: A reporter such as luciferase makes a cellular process visible.
The inhibition is the relative decrease from the control value, in per cent. Take `c1cc(CNc2ccc3c(c2)OCCO3)ccn1`: the inhibition was -11.2% (inactive).

Take `Cc1nn(Cc2ccc(C(=O)Nc3nccs3)cc2)c(C)c1Cl`: the inhibition was 45.6% (active).

As to `CC1CN(S(=O)(=O)c2ccc(C(=O)NCCCn3ccnc3)cc2)CC(C)O1` (stereo not given), the inhibition is 47.5% (active).

Consider `O=[N+]([O-])c1ccc(Sc2cccc[n+]2[O-])c2nonc12`, for which the inhibition was 95.4% (active).

As to `O=C(NN=Cc1ccccc1O)NN=Cc1ccccc1O`, the inhibition is 80% (active).

On to `NC(=S)NN=Cc1cc(-c2cccc(N)c2)ccn1`, for which the inhibition was 53% (active).

Regarding `Cc1ccc(-c2cc3cccc[n+]3cc2-c2ccc(C)cc2)cc1`, the inhibition was 53.5% (active).

With `Cc1cc(/C=N/n2cnnc2)c(C)n1-c1ccc(OCc2ccc(Cl)cc2Cl)cc1`, the inhibition was 43.4% (active).

In the case of `OCC1OC(n2cnc3c(NCc4ccco4)ncnc32)C(O)C1O` (stereo not given), the inhibition is 53.4% (active).

Take `CCC[N+]1(CC#CCC(c2ccccc2)c2ccccc2)CCCCC1`: the inhibition was 40.3% (active).

Consider `O=C(N/N=C(\c1ccccc1)c1cccnc1)c1cccc(F)c1`, for which the inhibition is 31.2% (active).

Consider `COc1ccc(/C=C/c2cc(-c3ccc(C)cc3)o[n+]2C)cc1`, for which the inhibition is 74.6% (active).

Consider `CCN(CC)c1ccc(C(=C2C=CC(=[N+](CC)CC)C=C2)c2ccc(N(CC)CC)cc2)cc1`, for which the inhibition is 89.9% (active).

For `Cc1ccc(NCCN(C)C)c2c(=O)c3cc(O)ccc3sc12`, the inhibition was 41.6% (active).

In the case of `Cc1cc(OCc2nc(N)nc(N)c2-c2ccc(Cl)c(Cl)c2)ccc1[N+](=O)[O-]`, the inhibition was 30.6% (active).

On to `CCC(C)n1ncn(-c2ccc(N3CCN(c4ccc(O)cc4)CC3)cc2)c1=O` (stereo not given), for which the inhibition was 51.9% (active).

Turning to `N=c1c2c(-c3ccccc3)c(-c3ccccc3)n(Cc3ccco3)c2ncn1CCO`, the inhibition is 54.5% (active).

As to `CCCC(=O)NC(c1ccc(Cl)cc1)c1ccc2cccnc2c1O` (stereo not given), the inhibition is 28% (inactive).

Regarding `Cc1cc(C)cc(NS(=O)(=O)c2ccc3c(c2)c(=O)n(C)c(=O)n3C)c1`, the inhibition is 36.5% (active).

On to `COc1ccc(OC)c(Cc2cnc3nc(N)nc(N)c3c2C)c1`, for which the inhibition is 27.5% (inactive).

`COc1cccc(/C=N\NC(=O)c2ccc(Cn3cc(Br)c([N+](=O)[O-])n3)o2)c1O`: the inhibition was 38.4% (active).

For `NC1=C(Cl)C(=O)c2ccc(S(N)(=O)=O)cc2C1=O`, the inhibition is 93.7% (active).

As to `O=C(/C=C/c1cccs1)NC(=S)NNC(=O)c1ccccc1O`, the inhibition is 77.6% (active).

Take `CC(C)CC[n+]1ccccc1/C=C/c1ccc(N(C)C)cc1`: the inhibition was 79.3% (active).

As for `CN(C)c1ncnc2c1nnn2C1OC(CO)C(O)C1O` (stereo not given), the inhibition was 81.1% (active).

Regarding `Cn1c2c(c(=O)n(C)c1=O)C(C(F)(F)F)(C(F)(F)F)N=C(c1ccc(Cl)cc1)N2`, the inhibition was 85.7% (active).

On to `CCC(C)N(CC(=O)Nc1cccc(C)c1C)C(=O)CCl` (stereo not given), for which the inhibition is 67% (active).

In the case of `COc1ccc(Cn2c(-c3ccc(C)cc3)c[n+]3ccccc23)cc1`, the inhibition is 52.1% (active).

As for `CCN1CCN(/C=N/c2nc3c(s2)CCCC3)CC1`, the inhibition is -9.09% (inactive).

Turning to `Cc1ccc(O)c(N=Nc2nccs2)c1`, the inhibition was 57% (active).

In the case of `Cc1cc(C(C)(C)C)cc(C)c1C[n+]1ccc2ccccc2c1`, the inhibition was 59.3% (active).

As for `CN(C)c1ccc(C=c2c3ccccc3n3c2c2c([n+]3C)CCCC2)cc1`, the inhibition was 81.7% (active).

For the molecule `CN(C(=O)OC(C)(C)C)c1ccc(-c2nc3ccccc3s2)cc1`, the inhibition is 84.5% (active).

`CC(NNC(=S)N1CCN(c2ccccn2)CC1)c1nccc2ccccc12` (stereo not given): the inhibition was 54.2% (active).

As to `Cc1ccc(S(=O)(=O)N(C)C)cc1NC(=O)c1cncc(Br)c1`, the inhibition was 5.79% (inactive).

As to `CCN1/C(=C/C(C)=C/c2sc3ccccc3[n+]2CC)Sc2ccccc21`, the inhibition is 84.2% (active).

For the molecule `CCOc1ccccc1O[C@H](c1ccccc1)[C@H]1CNCCO1`, the inhibition was -0.26% (inactive).

`CN1OC[C@@H]2CN[C@H](c3ccc(-c4cc5ccccc5o4)cc3)C[C@@H]21`: the inhibition was 76.8% (active).

Take `CN(C)c1ccc(C=c2c3ccccc3n3c2cc(-c2ccccc2)[n+]3C)cc1`: the inhibition was 84.2% (active).

For `CCCCCCCCCCn1ccc(=N)cc1`, the inhibition is 81.1% (active).

For a further experiment, the target named is Nuclear receptor coactivator 1 (Homo sapiens) (UniProt Q15788). Put plainly: NCOA1 GAL4-fusion reporter inhibition – cell-based, luminescence, quadruplicate, confirmation (AID 588820;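 active = mean inhibition above 46.68%, the untreated control wells mean plus 3 SD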;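 note: 0% = DMSO wells and 100% = gossypol 36 µM treated wells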). Particulars: HEK293 GAL4-SRC1 luciferase reporter, at 3.6 µM, stronger effect = higher value.
Chain of Nuclear receptor coactivator 1 (Homo sapiens) (Q15788 whole entry, looked up, the tested form may be a part): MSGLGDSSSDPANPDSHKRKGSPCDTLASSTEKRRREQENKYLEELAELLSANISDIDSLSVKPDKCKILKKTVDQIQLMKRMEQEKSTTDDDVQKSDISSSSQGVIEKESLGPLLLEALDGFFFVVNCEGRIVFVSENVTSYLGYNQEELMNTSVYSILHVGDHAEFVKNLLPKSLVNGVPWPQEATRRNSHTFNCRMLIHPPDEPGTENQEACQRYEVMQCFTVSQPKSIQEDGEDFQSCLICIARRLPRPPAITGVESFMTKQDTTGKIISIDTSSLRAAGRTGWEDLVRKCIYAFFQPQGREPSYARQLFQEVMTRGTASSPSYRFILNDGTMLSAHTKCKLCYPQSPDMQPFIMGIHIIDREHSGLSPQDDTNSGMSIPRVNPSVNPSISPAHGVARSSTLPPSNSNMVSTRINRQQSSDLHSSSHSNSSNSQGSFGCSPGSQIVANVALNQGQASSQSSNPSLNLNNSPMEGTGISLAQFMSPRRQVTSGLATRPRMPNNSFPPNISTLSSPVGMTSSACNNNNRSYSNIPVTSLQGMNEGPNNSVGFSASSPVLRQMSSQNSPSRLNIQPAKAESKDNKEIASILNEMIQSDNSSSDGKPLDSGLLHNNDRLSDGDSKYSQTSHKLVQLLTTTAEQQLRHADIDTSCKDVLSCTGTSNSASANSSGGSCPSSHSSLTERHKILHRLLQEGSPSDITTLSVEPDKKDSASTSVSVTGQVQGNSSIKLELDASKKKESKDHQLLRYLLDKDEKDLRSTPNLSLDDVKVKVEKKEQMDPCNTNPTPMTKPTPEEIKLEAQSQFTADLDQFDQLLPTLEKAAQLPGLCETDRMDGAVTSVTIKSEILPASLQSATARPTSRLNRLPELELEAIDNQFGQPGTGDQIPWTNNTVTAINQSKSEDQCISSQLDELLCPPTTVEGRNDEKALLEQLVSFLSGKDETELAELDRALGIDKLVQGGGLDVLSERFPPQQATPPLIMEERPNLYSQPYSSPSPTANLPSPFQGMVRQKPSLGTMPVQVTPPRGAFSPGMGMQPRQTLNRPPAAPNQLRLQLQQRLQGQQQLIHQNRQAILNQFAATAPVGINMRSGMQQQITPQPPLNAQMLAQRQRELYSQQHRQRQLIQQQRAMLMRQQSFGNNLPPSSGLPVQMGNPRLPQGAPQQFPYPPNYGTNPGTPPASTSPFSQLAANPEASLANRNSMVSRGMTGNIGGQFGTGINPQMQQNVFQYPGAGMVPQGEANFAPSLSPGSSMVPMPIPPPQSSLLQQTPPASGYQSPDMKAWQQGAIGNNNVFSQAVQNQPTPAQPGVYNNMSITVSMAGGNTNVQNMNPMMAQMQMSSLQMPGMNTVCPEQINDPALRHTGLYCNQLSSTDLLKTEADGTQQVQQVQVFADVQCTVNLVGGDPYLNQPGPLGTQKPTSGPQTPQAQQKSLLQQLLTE
As for `c1cc(CNc2ccc3c(c2)OCCO3)ccn1`, the inhibition was -6.52% (inactive).

For the molecule `Cc1nn(Cc2ccc(C(=O)Nc3nccs3)cc2)c(C)c1Cl`, the inhibition was 17.9% (inactive).

For the molecule `CC1CN(S(=O)(=O)c2ccc(C(=O)NCCCn3ccnc3)cc2)CC(C)O1` (stereo not given), the inhibition is 67.9% (active).

Regarding `O=[N+]([O-])c1ccc(Sc2cccc[n+]2[O-])c2nonc12`, the inhibition is 91.7% (active).

For `O=C(NN=Cc1ccccc1O)NN=Cc1ccccc1O`, the inhibition is 24.6% (inactive).

With `NC(=S)NN=Cc1cc(-c2cccc(N)c2)ccn1`, the inhibition was 64.1% (active).

On to `Cc1ccc(-c2cc3cccc[n+]3cc2-c2ccc(C)cc2)cc1`, for which the inhibition is 35.9% (inactive).

For the molecule `Cc1cc(/C=N/n2cnnc2)c(C)n1-c1ccc(OCc2ccc(Cl)cc2Cl)cc1`, the inhibition was 8.2% (inactive).

As for `OCC1OC(n2cnc3c(NCc4ccco4)ncnc32)C(O)C1O` (stereo not given), the inhibition is 33.5% (inactive).

On to `CCC[N+]1(CC#CCC(c2ccccc2)c2ccccc2)CCCCC1`, for which the inhibition is 21.4% (inactive).

Consider `O=C(N/N=C(\c1ccccc1)c1cccnc1)c1cccc(F)c1`, for which the inhibition was 31% (inactive).

As to `COc1ccc(/C=C/c2cc(-c3ccc(C)cc3)o[n+]2C)cc1`, the inhibition is 56.2% (active).

With `CCN(CC)c1ccc(C(=C2C=CC(=[N+](CC)CC)C=C2)c2ccc(N(CC)CC)cc2)cc1`, the inhibition was 60.9% (active).

Consider `Cc1ccc(NCCN(C)C)c2c(=O)c3cc(O)ccc3sc12`, for which the inhibition was 46.6% (inactive).

Regarding `Cc1cc(OCc2nc(N)nc(N)c2-c2ccc(Cl)c(Cl)c2)ccc1[N+](=O)[O-]`, the inhibition is 71.3% (active).

Regarding `CCC(C)n1ncn(-c2ccc(N3CCN(c4ccc(O)cc4)CC3)cc2)c1=O` (stereo not given), the inhibition was 20.6% (inactive).

On to `N=c1c2c(-c3ccccc3)c(-c3ccccc3)n(Cc3ccco3)c2ncn1CCO`, for which the inhibition was 41% (inactive).

`CCCC(=O)NC(c1ccc(Cl)cc1)c1ccc2cccnc2c1O` (stereo not given): the inhibition was 15.5% (inactive).

As to `Cc1cc(C)cc(NS(=O)(=O)c2ccc3c(c2)c(=O)n(C)c(=O)n3C)c1`, the inhibition is 57.1% (active).

With `COc1ccc(OC)c(Cc2cnc3nc(N)nc(N)c3c2C)c1`, the inhibition was 59.9% (active).

In the case of `COc1cccc(/C=N\NC(=O)c2ccc(Cn3cc(Br)c([N+](=O)[O-])n3)o2)c1O`, the inhibition is 35% (inactive).

Turning to `NC1=C(Cl)C(=O)c2ccc(S(N)(=O)=O)cc2C1=O`, the inhibition was 82% (active).

On to `O=C(/C=C/c1cccs1)NC(=S)NNC(=O)c1ccccc1O`, for which the inhibition is 57% (active).

For the molecule `CC(C)CC[n+]1ccccc1/C=C/c1ccc(N(C)C)cc1`, the inhibition is 54.6% (active).

`CN(C)c1ncnc2c1nnn2C1OC(CO)C(O)C1O` (stereo not given): the inhibition was 29.6% (inactive).

Consider `Cn1c2c(c(=O)n(C)c1=O)C(C(F)(F)F)(C(F)(F)F)N=C(c1ccc(Cl)cc1)N2`, for which the inhibition is 42.6% (inactive).

Turning to `CCC(C)N(CC(=O)Nc1cccc(C)c1C)C(=O)CCl` (stereo not given), the inhibition was 52% (active).

With `COc1ccc(Cn2c(-c3ccc(C)cc3)c[n+]3ccccc23)cc1`, the inhibition was 19.8% (inactive).

For `CCN1CCN(/C=N/c2nc3c(s2)CCCC3)CC1`, the inhibition is -62.9% (inactive).

With `Cc1ccc(O)c(N=Nc2nccs2)c1`, the inhibition was 36% (inactive).

In the case of `Cc1cc(C(C)(C)C)cc(C)c1C[n+]1ccc2ccccc2c1`, the inhibition is 11.7% (inactive).

For `CN(C)c1ccc(C=c2c3ccccc3n3c2c2c([n+]3C)CCCC2)cc1`, the inhibition was 55.7% (active).

As to `CN(C(=O)OC(C)(C)C)c1ccc(-c2nc3ccccc3s2)cc1`, the inhibition is 78.8% (active).

On to `CC(NNC(=S)N1CCN(c2ccccn2)CC1)c1nccc2ccccc12` (stereo not given), for which the inhibition is 55.6% (active).

With `Cc1ccc(S(=O)(=O)N(C)C)cc1NC(=O)c1cncc(Br)c1`, the inhibition is 8.59% (inactive).

Take `CCN1/C(=C/C(C)=C/c2sc3ccccc3[n+]2CC)Sc2ccccc21`: the inhibition was 58.4% (active).

Regarding `CCOc1ccccc1O[C@H](c1ccccc1)[C@H]1CNCCO1`, the inhibition is -8.72% (inactive).

Regarding `CN1OC[C@@H]2CN[C@H](c3ccc(-c4cc5ccccc5o4)cc3)C[C@@H]21`, the inhibition was 68.6% (active).

On to `CN(C)c1ccc(C=c2c3ccccc3n3c2cc(-c2ccccc2)[n+]3C)cc1`, for which the inhibition was 56.7% (active).

As to `CCCCCCCCCCn1ccc(=N)cc1`, the inhibition is 51.3% (active).
